Results as given in PubChem BioAssay (Tox21).
Records with an inconclusive call do not appear. Values without a mark were called inactive. Active and inactive are the calls of the source. Calls follow the shape of the dose curve; as a rule, active = well fitted cell-killing curve with a large enough effect in the repeat runs; inconclusive = weak or mixed curves, or effect the other way; inactive = flat fitted curve, though single readings scatter.

Assay: cAMP Responsive Elements (CRE) small molecule agonists, cell-based qHTS assay: qHTS cell viability counter screen (AID 2060914); also: nearly all actives have a fitted effect of over 50% in size
Conditions: CRE-bla HEK293T viability, CellTiter-Glo luminescence, 5 h; series mostly up to 92.4 µM; activity change, negative = cytotoxicity: at the top concentration
Outline: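 Cytotoxicity was measured as ATP luminescence (CellTiter-Glo, 30 min at room temperature) in the same wells as the CRE-bla FRET read-out. HEK293T CRE-bla cells had 3 h compound exposure at 37C/5% CO2.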
% is scaled to controls: 0 for no effect and ±100 for the full control effect; potency is read from the fitted curve at half-maximal effect.

In order of falling “activity change, negative = cytotoxicity” value:
1. C=CC(=O)OCC(CC)(COC(=O)C=C)COC(=O)C=C  14.5%
2. Oc1c(I)cc(I)cc1I  7.61%
3. CCN(C)N=O  5.14%
4. Oc1ccc(I)cc1  4.23%
5. Cc1ccc(OP(=O)(Oc2ccccc2)Oc2ccccc2)cc1  0.907%
6. N#C/C=C/C#N  0.748%
7. C=CC(C)(CCC=C(C)C)OC(=O)c1ccccc1N (stereo not given)  0.468%
8. CCOc1cccc(C2(N3CCN(c4ccccc4)CC3)CCC(C)CC2)c1 (stereo not given)  0.265%
9. O=[N+]([O-])c1ccc(Oc2ccc(C(F)(F)F)cc2[N+](=O)[O-])cc1  -1.03%
10. FC(F)OC(F)(F)C(F)Cl (stereo not given)  -3.88%
11. CCc1cc(OC)c(C[C@H](C)N)cc1OC  -5.45%
12. CCCCc1ccc(O)cc1  -9.01%
13. N#Cc1cc(Br)c(O)c(Br)c1  -9.16%
14. COP(=O)(OC)O/C(=C\Cl)c1cc(Cl)c(Cl)cc1Cl  -12.5%
15. CN(C)c1ccc(N(C)C)cc1  -13.2%
16. CCOP(=S)(OCC)Oc1cc(Cl)c(Br)cc1Cl  -13.3%
17. ClCC1CO1 (stereo not given)  -14.6%
18. CCCCCCCCn1cc[n+](C)c1  -16.3%
19. CC1COC(Cn2cncn2)(c2ccc(Oc3ccc(Cl)cc3)cc2Cl)O1 (stereo not given)  -16.9%
20. OCC(c1ccc(Cl)cc1)c1ccc(Cl)cc1  -18.9%
21. FC(F)C(F)(F)OCC(Cn1cncn1)c1ccc(Cl)cc1Cl (stereo not given)  -19%
22. O=S1OC[C@@H]2[C@H](CO1)[C@]1(Cl)C(Cl)=C(Cl)[C@@]2(Cl)C1(Cl)Cl (stereo not given in full)  -21.1%

For COC(=O)N(OC)c1ccccc1COc1ccn(-c2ccc(Cl)cc2)n1, the Potency was 5.45 µM (active).
In the case of CCCCN(CCCC)SN(C)C(=O)Oc1cccc2c1OC(C)(C)C2, the Potency is reported as “inactive”.
In the case of CCN(CC)C(=O)SCc1ccc(Cl)cc1, the Potency is reported as “inactive”.
With C[C@]12C/C(=C/O)C(=O)C[C@@H]1CC[C@@H]1[C@@H]2CC[C@@]2(C)[C@H]1CC[C@]2(C)O the Potency was “inactive”.
With C=C(C)[C@H]1Cc2c(ccc3c2O[C@@H]2COc4cc(OC)c(OC)cc4[C@@H]2C3=O)O1 the Potency was “inactive”.
For O=P(OCC(Br)CBr)(OCC(Br)CBr)OCC(Br)CBr (stereo not given), the Potency was “inactive”.
For CN(C)C(=O)C(c1ccccc1)c1ccccc1, the Potency was “inactive”.
In the case of CCOc1ccc(N)cc1, the Potency is reported as “inactive”.
In the case of C=CC(Cl)CCl (stereo not given), the Potency is reported as “inactive”.
In the case of O=C1C(Cl)=C(Cl)C(=O)c2ccccc21, the Potency is reported as “inactive”.

In order of falling “activity change, negative = cytotoxicity” value:
1. CCC(C)C(C)(COC(N)=O)COC(N)=O (stereo not given)  10.2% [at 42.5 µM]
2. CCN(CC)Cc1nccn1-c1ccc([N+](=O)[O-])cc1C(=O)c1ccccc1Cl  0.724% [at 42.5 µM]
3. c1cc2c(c(N3CCNCC3)c1)OCCO2  0.444% [at 42.5 µM]
4. COc1ccc2c(C(=O)c3ccc(Cl)cc3)c(C)n(CC(=O)O)c2c1  0.254% [at 42.5 µM]
5. CCOC(=O)C1(c2ccccc2)CCN(CCC(C#N)(c2ccccc2)c2ccccc2)CC1  0.0445% [at 42.5 µM]
6. N#CC(C#N)=Cc1ccc(O)c(O)c1  -1.7% [at 42.5 µM]
7. [O-][Br+2]([O-])O  -5.52% [at 42.5 µM]
8. CCO[C@H]1O[C@@H]2OC3(C)CC[C@H]4[C@H](C)CC[C@@H]([C@H]1C)[C@@]24OO3  -6.44% [at 42.5 µM]
